In the library only some 6.8% were active in any assay of this set; here they are far more common.
Spn DPM-DC inh: S. pneumoniae DPM-DC inhibition. purified DPM-DC, PK/LDH coupled NADH fluorescence. calls only at 10 µM. 65,000 tested, 0.49% active. AID 556;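 active means the 320 compounds with the highest percent inhibition in the single-dose primary screen, excluding strongly autofluorescent ones, cut at about 32% in these data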;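 further: kinetic rate of NADH fluorescence loss reporting ADP formed by the decarboxylase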
Abs 340nm: compound absorbs light at 340 nm | compound absorbance at 340 nm, fold over control | fold change at 10 µM | 65,000 tested, under 10 active | AID 708;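 active means at 10 µM dose, initial 340 nm absorbance at least 2 fold that of control wells; inactive means change under 2 fold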;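 further: initial absorbance extrapolated from kinetic A340 decline of NADH oxidation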
NADH coupling: inhibitors of enzymes used to reach an NAD/NADH endpoint. 65,000 tested, 0.02% active. coupled PK/LDH NADH assays, four targets. IC50, µM (highest dose often 10 µM), inactives show at the highest dose inhibition;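 active means single-dose screening hits from any of four coupled enzyme assays that gave an IC50 when retested across doses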;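 further: the DPM-DC format reads NADH fluorescence rather than 340 nm absorbance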
Spn MK inh: S. pneumoniae mevalonate kinase inhibition; purified MK, PK/LDH-coupled NADH absorbance 340 nm; inhibition, % at 10 µM; 65,000 tested, 0.48% active;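 active means ranked among the strongest by inhibition in the single 10 µM screen, a fixed top-ranked set picked for dose follow-up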
Spn PMK inh: S. pneumoniae PMK inhibition; AID 539; purified PMK, PK/LDH-coupled NADH absorbance 340 nm; 65,000 tested, 0.49% active; inhibition, % at 10 µM;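 active means top-ranked compounds by inhibition in the single 10 µM screen, taking a fixed number of the strongest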;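 further: 0% = full reaction with DMSO carrier and 100% = background rate without enzyme reaction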
Autofluor 339: intrinsic fluorescence of library compounds, ex339/em460 – biochemical, MLSMR library, data from DPM-DC assay, artefact control, profiling panel | compound autofluorescence, ex339/em460 nm, NADH buffer; active compounds read high; 1 = no-compound wells, NADH background | fluorescence fold increase at 10 µM | 65,000 tested, 5.5% active | AID 709;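 active means at 10 µM, mean starting fluorescence two-fold or more over control wells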;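 further: signal is the first read of a kinetic run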
Numbers without * were called inactive.

CCOc1cc(C(=O)N(C)Cc2cc3cc(OC)ccc3[nH]c2=O)cc(OCC)c1OCC was read as Spn DPM-DC inh inactive, Abs 340nm 1.03, NADH coupling 6.0%, Spn MK inh 13.0, Spn PMK inh 13.0 and Autofluor 339 1.64.
Screening CCOC(=O)c1c(C)n(C)c2ccc(OC)c(NS(=O)(=O)c3ccc(Cl)s3)c12 returned Spn DPM-DC inh inactive, Abs 340nm 1.06, NADH coupling 27.0%, Spn MK inh 3.0, Spn PMK inh 78.0* and Autofluor 339 1.14.
`Cc1cc(C)c2c(c1)-c1cc(C)nn1C(c1ccc3c(c1)OCO3)N2` (centres undefined) gave Spn DPM-DC inh inactive, Abs 340nm 0.99, NADH coupling 6.0%, Spn MK inh 4.0, Spn PMK inh 5.0 and Autofluor 339 2.67*.
CC1CCN(S(=O)(=O)c2ccc3[nH]cc(C(=O)NCCN4CCOCC4)c(=O)c3c2)CC1 was read as Abs 340nm 1.01, NADH coupling 2.0%, Spn MK inh 0.0, Spn PMK inh 12.0 and Autofluor 339 1.81.
Screening CCOCc1nc(N)[nH]c(=O)c1Cc1ccc(OC(C)C)cc1 returned Spn DPM-DC inh inactive, Abs 340nm 1.03, NADH coupling 0.0%, Spn MK inh 0.0, Spn PMK inh 0.0 and Autofluor 339 1.1.
CCN(CC)C(=O)C1CCCN(Cc2ccc(OC)c(C)c2C)C1 (centres undefined) was read as Spn DPM-DC inh inactive, Abs 340nm 1.06, NADH coupling 19.0%, Spn MK inh 56.0*, Spn PMK inh 0.0 and Autofluor 339 1.16.
`Cc1cc(C)nc(SCC(=O)NCc2ccco2)n1` gave Spn DPM-DC inh inactive, Abs 340nm 1.06, NADH coupling 8.0%, Spn MK inh 4.0, Spn PMK inh 19.0 and Autofluor 339 1.1.
For C=CCn1c(=N)c(C(=O)NCCCOC)cc2c(=O)n3ccccc3nc21 the results were Abs 340nm 1, NADH coupling 14.0%, Spn MK inh 10.0, Spn PMK inh 18.0 and Autofluor 339 3.72*.
`O=C(NCC1CCCO1)C1CC(=O)N(C2CCCCCC2)C1` (centres undefined) gave Spn DPM-DC inh inactive, Abs 340nm 1, NADH coupling 9.0%, Spn MK inh 0.0, Spn PMK inh 27.0* and Autofluor 339 1.04.
Cc1cc(C)c2c(n1)nn1c(NCCCN3CCOCC3)cc(C)nc21 was read as Abs 340nm 1, NADH coupling 3.0%, Spn MK inh 4.0, Spn PMK inh 5.0 and Autofluor 339 3*.
CCOC(=O)CSC1=NC(=O)CS1 was read as Spn DPM-DC inh inactive, Abs 340nm 1, NADH coupling 4.0%, Spn MK inh 1.0, Spn PMK inh 10.0 and Autofluor 339 1.24.
COc1ccc(NC(=O)c2oc3ccccc3c2NC(=O)c2ccco2)cc1 was read as Spn DPM-DC inh inactive, Abs 340nm 1.03, NADH coupling 1.0%, Spn MK inh 0.0, Spn PMK inh 7.0 and Autofluor 339 1.17.
For CCCc1[nH]nc2c1C(c1ccc(OC)c(Cn3nnc4ccccc43)c1)C(C#N)=C(N)O2 (centres undefined) the results were Spn DPM-DC inh inactive, Abs 340nm 0.98, NADH coupling 22.0%, Spn MK inh 51.0*, Spn PMK inh 10.0 and Autofluor 339 1.1.
`Cc1ccc(C2c3c(oc4ccccc4c3=O)C(=O)N2c2nnc(C(C)C)s2)o1` (centres undefined) gave Spn DPM-DC inh inactive, Abs 340nm 1.03, NADH coupling 3.0%, Spn MK inh 0.0, Spn PMK inh 11.0 and Autofluor 339 1.03.
COc1ccccc1-c1c(C)c(C)nc(N)c1C#N was read as Spn DPM-DC inh inactive, Abs 340nm 1.05, NADH coupling 9.0%, Spn MK inh 8.0, Spn PMK inh 8.0 and Autofluor 339 2.37*.
`CCS(=O)(=O)N1CCN(C2CCC(C)CC2)CC1` (centres undefined) gave Spn DPM-DC inh inactive, Abs 340nm 1.02, NADH coupling 26.0%, Spn MK inh 61.0*, Spn PMK inh 17.0 and Autofluor 339 1.09.
`CCN(CC)CCCNC(=O)c1ccccc1C` gave Spn DPM-DC inh inactive, Abs 340nm 1.05, NADH coupling 4.0%, Spn MK inh 7.0, Spn PMK inh 6.0 and Autofluor 339 1.16.
For N#Cc1nc(-c2cccs2)oc1N1CCOCC1 the results were Abs 340nm 1.09, NADH coupling 3.0%, Spn MK inh 6.0, Spn PMK inh 0.0 and Autofluor 339 2.29*.
N#Cc1c(C(F)(F)F)cc(-c2ccco2)nc1SCc1ccccn1 was read as Abs 340nm 1.04, NADH coupling 2.0%, Spn MK inh 4.0, Spn PMK inh 0.0 and Autofluor 339 2.09*.
Screening Cc1ccc(N(CC(O)COCc2ccco2)S(=O)(=O)c2ccc(C)cc2)cc1 (centres undefined) returned Spn DPM-DC inh inactive, Abs 340nm 1.01, NADH coupling 4.0%, Spn MK inh 9.0, Spn PMK inh 4.0 and Autofluor 339 1.15.
`O=C(c1ccco1)N1CCCC(c2nc(-c3ccc(S(=O)(=O)NCc4ccccc4)cc3)no2)C1` (centres undefined) gave Spn DPM-DC inh inactive, Abs 340nm 1.03, NADH coupling 4.0%, Spn MK inh 0.0, Spn PMK inh 11.0 and Autofluor 339 1.07.
Screening CCc1cc(/C(Cc2ccc3ccccc3n2)=N\O)c(O)cc1O returned Spn DPM-DC inh active, Abs 340nm 1.06, NADH coupling 20.0%, Spn MK inh 0.0, Spn PMK inh 5.0 and Autofluor 339 0.48.
CCC(=O)Nc1ccc(-c2nnc(-c3ccccc3)o2)cc1 was read as Abs 340nm 1.02, NADH coupling 7.0%, Spn MK inh 4.0, Spn PMK inh 9.0 and Autofluor 339 2.36*.
Screening Cc1ccc(C)c(S(=O)(=O)C(C#N)c2nc3ccccc3nc2N2CCOCC2)c1 (centres undefined) returned Spn DPM-DC inh inactive, Abs 340nm 1.05, NADH coupling 3.0%, Spn MK inh 7.0, Spn PMK inh 0.0 and Autofluor 339 1.24.
Screening COC(=O)C(NC=O)C(O)(Cc1ccccc1)C(F)(F)F (centres undefined) returned Spn DPM-DC inh inactive, Abs 340nm 1.01, NADH coupling 3.0%, Spn MK inh 0.0, Spn PMK inh 10.0 and Autofluor 339 1.04.
Screening CCC(=O)Nc1c(OC(=O)CC)ccc2c(C)cc(=O)oc12 returned Abs 340nm 1.07, NADH coupling 9.0%, Spn MK inh 1.0, Spn PMK inh 17.0 and Autofluor 339 2.13*.
`CC(=O)Nc1c(-c2ccccc2)nc2ncccn12` gave Abs 340nm 1.1, NADH coupling 4.0%, Spn MK inh 7.0, Spn PMK inh 0.0 and Autofluor 339 2.16*.
O=C(c1ccco1)c1cn[nH]c1-c1ccc(Cl)cc1O was read as Spn DPM-DC inh inactive, Abs 340nm 0.96, NADH coupling 6.0%, Spn MK inh 7.0, Spn PMK inh 10.0 and Autofluor 339 1.07.
